Experimental findings from PubChem BioAssay AID687 (PCMD, 2007) are described below.

Hit rate of the full screen: of about 33,000 compounds, about 95 (0.3%) were called active.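 The calls were made as follows: active = inhibition above 40% in the primary screen; inactive = the rest.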 This excerpt belongs to a sample that is enriched for actives.

In the experiment the target is Coagulation factor XI (Homo sapiens) (UniProt P03951). Nature of the experiment: human FXIa protease inhibitors, primary screen, biochemical, single compound per well (AID 687).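 Also: 0% = enzyme without compound and 100% = blank wells lacking enzyme.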 The conditions noted are these: purified human FXIa, fluorogenic AMC substrate cleavage; at 10 µM; active compounds read high.
Chain of Coagulation factor XI (Homo sapiens) (P03951 19-387 limits assumed): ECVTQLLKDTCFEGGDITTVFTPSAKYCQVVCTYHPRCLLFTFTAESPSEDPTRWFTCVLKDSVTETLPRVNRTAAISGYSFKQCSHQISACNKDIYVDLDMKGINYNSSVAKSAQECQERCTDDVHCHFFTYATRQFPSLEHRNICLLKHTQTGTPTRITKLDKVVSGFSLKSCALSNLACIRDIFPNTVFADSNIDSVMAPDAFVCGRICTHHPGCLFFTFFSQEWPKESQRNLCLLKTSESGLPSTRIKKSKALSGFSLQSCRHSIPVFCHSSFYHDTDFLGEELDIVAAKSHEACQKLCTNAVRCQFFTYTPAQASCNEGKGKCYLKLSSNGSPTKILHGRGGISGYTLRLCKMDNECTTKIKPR
Chain of Coagulation factor XI (Homo sapiens) (P03951 388-625 limits assumed): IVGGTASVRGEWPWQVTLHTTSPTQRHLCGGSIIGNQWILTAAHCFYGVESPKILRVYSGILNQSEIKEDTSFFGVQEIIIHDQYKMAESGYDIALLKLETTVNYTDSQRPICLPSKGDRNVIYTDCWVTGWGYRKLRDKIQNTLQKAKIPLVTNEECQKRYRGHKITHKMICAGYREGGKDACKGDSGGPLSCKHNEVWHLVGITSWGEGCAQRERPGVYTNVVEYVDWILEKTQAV
Turning to `COn1c(=O)c(=O)n(OC)c2ccccc21`, the inhibition was 3.76% (inactive). Turning to `COc1ccc(-n2nc3c(c2NC(=O)Cc2cccc(C)c2)CS(=O)C3)cc1` (configuration not stated), the inhibition was 4.35% (inactive). With `Cc1ccc(C(=O)N2CCN(C3CCCCC3)CC2)s1`, the inhibition was -2.79% (inactive). Turning to `CCOC(=O)c1ccc(COC(=O)CCc2nc(-c3ccccc3)c(-c3ccccc3)o2)cc1`, the inhibition was -0.92% (inactive).

On to `COC(=O)c1cccc(N(C(=O)c2ccco2)C(C(=O)NC2CCCC2)c2ccco2)c1` (configuration not stated), for which the inhibition was -11.4% (inactive). As for `CC(C)C(=O)NC(NC(=S)NC1CCS(=O)(=O)C1)C(Cl)(Cl)Cl` (configuration not stated), the inhibition is 0.31% (inactive). For the molecule `Cn1c(N)c(C(=O)COC(=O)C23CC4CC(CC(C4)C2)C3)c(=O)n(C)c1=O`, the inhibition was 21.8% (inactive). As for `O=[N+]([O-])c1ccc(Oc2ccc(F)cc2Br)c2ccncc12`, the inhibition was -2.08% (inactive).

Take `CCCC(=O)C1CCN(Cc2ccccc2)CC1`: the inhibition is 9.51% (inactive). Regarding `CCN1CC=C2C(C#N)=C(N)C(C#N)(C#N)[C@H](c3ccoc3)[C@H]2C1`, the inhibition was 1.2% (inactive).

On to `CCOc1cc(CN2CCN(C(=O)CC(C)C)CC2)ccc1OC`, for which the inhibition was 0.6% (inactive). On to `CCC(=O)N(Cc1ccccc1)c1ccccn1`, for which the inhibition was -8.8% (inactive). With `CCOc1ccccc1NC(=O)Nc1cc(OC)ccc1OC`, the inhibition was -0.13% (inactive). As for `Cc1ccc(S(=O)(=O)c2c(COC(=O)c3cccc(Cl)c3)c(-c3ccccc3)nn2C)cc1`, the inhibition was 6.1% (inactive). With `Cc1cc(=O)oc(C)c1C(=O)N1CCCCC1` the figure was 32.7% (inactive); with `Cc1cccc(N2CCN(S(=O)(=O)c3ccc4[nH]c(=O)c(=O)[nH]c4c3)CC2C)c1` (configuration not stated), -6.46% (inactive). On to `Cc1ccc(C2(C(F)(F)F)N=C3Sc4cc(C)cc(C)c4N3C(=O)N2)cc1` (configuration not stated), for which the inhibition is -3.09% (inactive). In the case of `O=C(NCCOc1ccccc1)c1ccccc1`, the inhibition was -5.53% (inactive).

On to `CCOc1c(Cl)cc(/C=N/O)cc1OC`, for which the inhibition is -2.81% (inactive).

In the case of `COc1ccccc1Nc1nc(N)nc(CN(C)C2CCCCC2)n1`, the inhibition is -1.79% (inactive). As to `CCOC(=O)N1CCN(Cc2nc(N)nc(Nc3ccc(C)cc3)n2)CC1`, the inhibition is 17.1% (inactive). `OCCN1CCOCCOCCN(CCO)CCN(CCO)CC1`: the inhibition was 29.9% (inactive). As for `N#Cc1c(N)nc2c3c(sc(=N)c2c1N)NC(=O)CC3c1ccccc1Cl` (configuration not stated), the inhibition was 40.9% (active). For the molecule `CSc1nc(C)cc(SC(C(C)=O)C(=O)Nc2ccccc2)n1` (configuration not stated), the inhibition was 0.47% (inactive). For the molecule `CC(=O)Nc1ccc(S(=O)(=O)N2CCN(C3CCCCCCC3)CC2)cc1`, the inhibition is 0.06% (inactive).

Turning to `COc1ccc(N2CCN(C(=O)CCc3nc(-c4ccc(C)cc4)no3)CC2)cc1`, the inhibition is 8.76% (inactive). As for `CC1CN(S(=O)(=O)c2ccccc2)C(C)CN1S(=O)(=O)c1ccccc1` (configuration not stated), the inhibition is 1.71% (inactive). As to `CC(=O)OC(C(=O)NCCc1ccccc1)c1cccnc1` (configuration not stated), the inhibition is 4.94% (inactive). Regarding `COC(=O)Nc1ccc(S(=O)(=O)N2CCN(CCN3C(=O)C4C5C=CC(C5)C4C3=O)CC2)cc1` (configuration not stated), the inhibition is 7.92% (inactive). With `CCc1nc(N2CCN(c3nc(C)cc(C)n3)CC2)c2oc3ccccc3c2n1`, the inhibition is -4.81% (inactive). For the molecule `COCCn1c(=S)[nH]c2cc(C(=O)NCCc3ccc(OC)c(OC)c3)ccc2c1=O`, the inhibition is 1.93% (inactive). For `Cc1nnc(SCC(=O)N2CCc3ccccc3C2)s1`, the inhibition was 21.3% (inactive). As to `C=CCn1c(SCc2c(C)noc2C)nc2sc3c(c2c1=O)CCC(C)C3` (configuration not stated), the inhibition was -0.06% (inactive). `O=C(Nc1ccc(S(=O)(=O)N2CCc3ccccc3C2)cc1)c1ccccc1`: the inhibition is 4.52% (inactive). On to `O=C(c1ccc(CN2CCOCC2)cc1)N1CCN(c2ccccc2F)CC1`, for which the inhibition was 3.59% (inactive). `Cc1ccc(OCC(=O)Nn2cnc3ccccc32)cc1`: the inhibition is 13.2% (inactive). With `Cc1cccc(C)c1NC(=O)CCCSc1nnc(-c2ccco2)n1-c1ccccc1`, the inhibition was -0.71% (inactive).

`COc1ccc(O)c(C(=O)c2cnc3onc(C(C)C)c3c2)c1`: the inhibition is -2.11% (inactive). For the molecule `Cc1ccsc1C(=O)OCC(=O)c1cc2ccccc2o1`, the inhibition is 3.48% (inactive). For `COc1ccc(C)cc1NC(=O)CCS(=O)(=O)c1cccc2nonc12`, the inhibition was 24.9% (inactive). With `CCOC(=O)c1ccc(COC(=O)c2cc(=O)[nH]c3ccccc23)o1` the figure was 0.06% (inactive); with `S=c1nccc(-c2cc(Cl)sc2Cl)[nH]1`, 3.11% (inactive); with `c1ccc2[nH]c(NCCN3CCOCC3)nc2c1`, -1.88% (inactive). For `COc1ccc(-c2cc(C)nc3nc(N)nn23)cc1`, the inhibition was -7.55% (inactive). `CC(C)C(c1nnnn1Cc1ccccc1)N1CCC(C(N)=O)CC1` (configuration not stated): the inhibition is 3.2% (inactive). `O=C(Cc1ccc(-n2c(=O)[nH]c3ccccc3c2=O)cc1)N1CCN(c2cccc(Cl)c2)CC1`: the inhibition was 3.03% (inactive).

As for `Cc1ccnc(NC(=O)c2ccc(NC(=O)c3ccco3)cc2)c1`, the inhibition is 1.44% (inactive). On to `O=C(CC1NCCNC1=O)Nc1ccc(Oc2ccccc2)cc1` (configuration not stated), for which the inhibition is 0% (inactive). `CCc1ccc(CNC(=O)C2CC(=O)N(CCc3ccc(C)cc3)C2)cc1` (configuration not stated): the inhibition is 1.74% (inactive). Turning to `CCOC(=O)c1c(N)sc(C(C)=O)c1C`, the inhibition is 5.4% (inactive). Then `CC1CC(C)CN(C(=O)CSc2nnc(CSc3ncccn3)n2C)C1` (configuration not stated), with -0.18% (inactive); and `CCCOc1cccc(C(=O)Nc2nnn(CCC)n2)c1`, with -6.61% (inactive); and `CCOC(=O)CN(Cc1ccc(OC)c(OC)c1)S(=O)(=O)c1ccc(OC)cc1`, with 6.28% (inactive). As to `COc1ccc(N2CCN(C(=O)CNC(=O)c3ccc(C(C)(C)C)cc3)CC2)cc1`, the inhibition was 0.23% (inactive). For the molecule `COc1ccc(C(=O)CSc2nccc(=O)[nH]2)cc1`, the inhibition was 4.89% (inactive). Regarding `COc1cccc(OC)c1C(=O)Nc1ccc(N2CCCCC2)cc1`, the inhibition is 4.14% (inactive). With `COc1ccc(-n2nc(C(=O)NCC(=O)Nc3cccc(C)n3)c3ccccc3c2=O)cc1`, the inhibition was -9.02% (inactive). As to `COc1ccc(-c2cc3nc(C)c(CCC(=O)NC(C)CCc4ccco4)c(C)n3n2)c(OC)c1` (configuration not stated), the inhibition is 0.38% (inactive).

In the case of `O=C(CCc1ccccc1)NCc1cccnc1`, the inhibition was 23.1% (inactive).

In the case of `COc1ccc(N/N=C2/CCCCC2=O)cc1`, the inhibition is 19.4% (inactive). For the molecule `CCCCSc1[nH]c(=O)c(C(=O)OCC)cc1C#N`, the inhibition is -3.65% (inactive).

Consider `Cc1ccc(CNC(=O)C2CCCN2C(=O)NCc2ccccc2)cc1` (configuration not stated), for which the inhibition was 26.7% (inactive).
